# In the library only some 3.9% were active in any assay of this set; here they are far more common.
# BoNT A protease = BoNT/A light chain protease inhibitors, primary screen, biochemical, flow cytometry, MLPCN library. Botulinum neurotoxin type A light chain protease (Clostridium botulinum A str. ATCC 3502). multiplex microsphere protease substrate cleavage. inhibition, % at 10 µM. 0.17% of 360,000 active. AID 588499, 2011; also: plate controls were buffer without enzyme for full effect and enzyme alone for no effect
# Autofluor counter = counter-screen for toxin protease inhibitors: compound fluorescence. compound autofluorescence counterscreen, microsphere flow cytometry; stronger effect = higher value. 3.1% of 360,000 active. AID 624483. fluorescence intensity (concentration not given with the values); in the data active = fluorescence intensity above about 16000; inconclusive = no clear call, values can overlap the other calls
# SARS 3CLpro inh = SARS-CoV 3CLpro protease inhibitors, primary screen, biochemical, quenched FRET. recombinant SARS-CoV 3CLpro, quenched FRET peptide cleavage. inhibition, % at 6 µM. Replicase polyprotein 1ab (Severe acute respiratory syndrome coronavirus), P0C6X7. 0.14% of 290,000 active; in the data active = inhibition above about 12%
# Anthrax LF prot = Bacillus anthracis LF protease inhibitors, primary screen, biochemical, multiplex microsphere, MLPCN library; multiplex microsphere protease cleavage assay; inhibition, % at 10 µM; 0.12% of 360,000 active; also: plate controls were buffer without enzyme for full effect and enzyme alone for no effect
# CCHF vOTU inh = CCHFV vOTU protease inhibitors, primary screen, biochemical, Pep-AMC substrate, fluorescence. 0.55% of 370,000 active. inhibition, % at 11.5 µM. Crimean-Congo hemorrhagic fever virus L polyprotein viral ovarian tumor (vOTU) protease …; in the data active = inhibition above about 30%; also: 0% = vehicle wells with enzyme and 100% = no enzyme wells
# BoNT F protease = BoNT/F light chain protease inhibitors, primary screen, biochemical, flow cytometry, MLPCN library; Botulinum neurotoxin type F light chain protease (Clostridium botulinum); Multiplex microsphere protease cleavage assay; inhibition, % at 10 µM; 0.22% of 360,000 active; AID 588497, 2011; in the data active = inhibition above about 35%, passing the limit was not always enough; inconclusive = no clear call, values can overlap the other calls; also: plate controls were buffer without enzyme for full effect and enzyme alone for no effect
# * hit, by the source's call; ? = inconclusive; nt = not tested or not shown. Rule as the data show it, unless noted: active = inhibition above about 30%; inconclusive = no clear call, values can overlap the other calls; inactive = below that.
SMILES,BoNT A protease,Autofluor counter,SARS 3CLpro inh,Anthrax LF prot,CCHF vOTU inh,BoNT F protease
COc1cc(C2c3c(n[nH]c3C)C(=O)N2c2ccc(C)cc2)ccc1O (stereo unspecified),0,9173,3,-10,-2,0
CCSc1nc2sc3c(c2c(=O)n1-c1ccccc1C)CCN(C)C3,16,4927,-2,13,8,5
COC(=O)C1=C[C@@H]([C@@H](C)[C@H](OC)c2ccccc2Br)[C@@H]2OCCC[C@H]12,nt,nt,nt,nt,1,nt
COC(=O)[C@]1(CNC(C)=O)CC(=O)N(C)[C@@H]1c1ccccc1,nt,nt,nt,nt,-4,nt
O=C(COC(=O)c1ccc(Cl)s1)c1cc2ccccc2o1,-2,20753*,2,-5,9,-5
CC(=NCCN1CCOCC1)c1c(O)n(C2CCCCC2)c(=O)[nH]c1=O,-4,24874*,3,-3,-4,-6
C[C@H](O)[C@@H]1C(=O)N2CCc3c([nH]c4c(-c5ccccc5)cccc34)[C@@H]2C[C@@H]1N(C)C(=S)Nc1ccc(C#N)cc1,nt,nt,nt,nt,-13,nt
O=C(NNC(=O)C1CCCO1)c1ccc(Cl)cc1 (stereo unspecified),1,4010,2,0,-6,37*
COc1ccccc1-n1c(C)nnc1SCC(N)=O,1,22827*,0,3,-7,1
CCN1C(=O)C(=Cc2ccc(C)s2)C(=O)N(CC)C1=S,69*,3018,2,28,-6,7
O=C(NC1CCCCN(Cc2cccc(Cl)c2)C1=O)c1ccc(COc2ccccc2)cc1 (stereo unspecified),nt,nt,nt,nt,9,nt
Cn1c(=O)c2c(nc(CN3CCN(Cc4ccccc4)CC3)n2Cc2ccc(F)cc2)n(C)c1=O,0,6409,2,-1,12,5
Cc1nn(Cc2ccc([N+](=O)[O-])cc2)c(=O)n1-c1ccccc1,?,17702*,-3,-10,-11,10
Cc1ccc2c(c1)CCCN2C(=O)c1ccco1,2,22783*,-2,-1,-14,-1
CC(NC(=O)Nc1nccs1)(C(F)(F)F)C(F)(F)F,0,2839,-3,3,-1,-2
CSc1nc(NCc2ccco2)c2sc3nc(C(C)C)c4c(c3c2n1)CC(C)(C)OC4,?,19909*,-1,0,6,0
COc1ccc(-n2c(SC/C=C/c3ccccc3)nnc2-c2cccs2)cc1,nt,nt,nt,nt,4,nt
Cc1cc(/C=C(\C#N)C(=O)Nc2ccccc2)c(C)n1-c1cccnc1,-1,2060,-6,-1,-31,-5
CN1C2=N[C@H](c3ccccc3)CC(=O)N2/C(=C\c2ccccc2)C1Cc1ccccc1 (stereo partly specified),nt,nt,nt,nt,1,nt
O=C(O)c1cccc(CN2C(=O)c3ccccc3C2=O)c1,-2,3183,-1,6,9,3
Cc1nn(Cc2ccc(F)cc2)c(C)c1NC(=O)c1cnn2c1NC(c1cccs1)CC2C(F)(F)F (stereo unspecified),2,22509*,7,-1,-6,2
CCCC(C(=O)NCc1ccccc1)N(C(=O)Cn1nnc(-c2cccs2)n1)c1ccc2c(c1)OCCO2 (stereo unspecified),-1,4125,1,0,3,-35
CN1CCc2c(c(N3CCCCC3)nc3n[nH]c(N)c23)C1,?,20525*,-4,-1,-10,-3
O=c1[nH]cnc2c1C(c1ccccc1[N+](=O)[O-])c1c(nc[nH]c1=O)O2,3,20743*,-1,-2,-11,3
CCOc1cc(/C=N/NC(=O)Cn2nc([N+](=O)[O-])cc2C)cc(Br)c1OCc1ccccc1C,-1,16860*,2,0,1,-2
CC(=O)N(c1ccccc1C)C1CCCC1,0,2268,-2,-1,-14,-9
Cc1cc(C)c(NC(=O)COC(=O)C2CCN(c3ccc(C(F)(F)F)cn3)CC2)c(Cl)c1,-2,5767,nt,-2,17,1
CCOC(=O)N1CCC(NC(=O)CCCC(=O)O)CC1,-1,5938,-5,-3,0,-4
C[C@H]1C(c2ccccc2F)O[C@]2(C[C@H](O)c3ccccc3O2)C[C@@H]1O (stereo partly specified),nt,nt,nt,nt,-2,nt

# From PubChem
